The record followed here is PubChem BioAssay (NCI).

This is part of a sample that, as a whole, favours compounds with a hit. Of some 83,000 tested, about 20% had one in any assay.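 For each line, cells grew in 96-well plates with the test compound present at a single concentration for 48 hours.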 Values without a mark were called inactive. Calls of active or inactive are those of the source. Rule for the calls: active = growth percent below 10; inactive = the rest.

Among the test systems are NCI-H23 lung; NCI-H226 lung; NCI-H322M lung; HOP-62 NSCLC; NCI-H460 lung; HOP-92 NSCLC; A549/ATCC NSCLC; COLO 205 colon; DU-145 prostate; K-562 leukemia; MALME-3M melanoma; MDA-MB-231 breast; RXF 393 renal; SF-268 CNS; SF-295 CNS; SF-539 CNS; UACC-257 melanoma; 786-0 renal; M14 melanoma.
Holding throughout (assay): NCI-60 one-dose screen, 48 h (100 = growth as untreated, 0 = no growth, -100 = all killed)
Details in all cases: 10 µM

For `Oc1ccccc1O`, the growth with NCI-H23 lung was 97.7%; in the assay with NCI-H226 lung, 102%; with NCI-H322M lung, 91.2%; in the assay with HOP-62 NSCLC, 95.9%; with NCI-H460 lung, 100%; with HOP-92 NSCLC, 90.5%. Besides, the growth in the assay with A549/ATCC NSCLC was 78.1%; in the assay with COLO 205 colon, 93.8%; with DU-145 prostate, 106%; with K-562 leukemia, 112%; in the assay with MALME-3M melanoma, 138%; with MDA-MB-231 breast, 63.9%. The growth in the assay on RXF 393 renal is 94.4%; with SF-268 CNS it was 87.2%; in the assay with SF-295 CNS it was 136%; in the assay with SF-539 CNS, 84.1%; in the assay with UACC-257 melanoma, 87.7%.

`CCc1nn(Cc2ccccc2)c2nc(C)c(CCc3ccccc3)c(Cl)c12`: the growth was 101% with NCI-H23 lung; 90.7% in the assay with NCI-H226 lung; 79.5% in the assay on NCI-H322M lung; 104% with HOP-62 NSCLC; 90.8% with NCI-H460 lung; 9.07% (active) in the assay on HOP-92 NSCLC. Besides, the growth was 85% with 786-0 renal; 110% with COLO 205 colon; 102% with DU-145 prostate; 61.1% with K-562 leukemia; 75.5% in the assay with MALME-3M melanoma; 99.7% in the assay with MDA-MB-231 breast. Moreover, the growth is 106% with SF-268 CNS, 85.1% in the assay with SF-295 CNS, 86.7% with SF-539 CNS and 100% in the assay on M14 melanoma.

Take `CCCC(=O)c1cc(C)ccc1OC`: the growth in the assay with NCI-H23 lung was 108%; with NCI-H226 lung it was 99.7%; in the assay with NCI-H322M lung, 126%; in the assay on HOP-62 NSCLC it was 101%; in the assay on NCI-H460 lung, 106%; with HOP-92 NSCLC it was 81.5%. For the same compound, the growth with A549/ATCC NSCLC is 111%; in the assay on COLO 205 colon it was 112%; in the assay with DU-145 prostate, 119%; with MALME-3M melanoma it was 135%; in the assay with MDA-MB-231 breast, 93.8%; in the assay with RXF 393 renal it was 109%. Also, the growth in the assay on SF-268 CNS was 96%; in the assay with SF-295 CNS, 125%; in the assay on SF-539 CNS it was 94.9%; in the assay on UACC-257 melanoma, 112%.

Turning to `COC(=O)CCCCC1=CCC2C(=O)C=C(O)C2C1` (stereo unspecified), the growth is 100% in the assay on NCI-H23 lung; 102% in the assay with NCI-H226 lung; 92.4% with NCI-H322M lung; 91.8% in the assay on HOP-62 NSCLC; 105% in the assay with NCI-H460 lung; 85.2% in the assay with HOP-92 NSCLC. Further, the growth is 98.7% in the assay on A549/ATCC NSCLC; 99.9% with 786-0 renal; 111% with COLO 205 colon; 104% with DU-145 prostate; 90.9% in the assay with K-562 leukemia; 106% with MALME-3M melanoma. Moreover, the growth was 106% in the assay on MDA-MB-231 breast; 103% in the assay on RXF 393 renal; 104% in the assay on SF-268 CNS; 99.8% with SF-539 CNS; 109% with M14 melanoma.

Turning to `O=C(O)c1ccccc1NCc1ccco1`, the growth with NCI-H23 lung is 90.9%; in the assay on NCI-H226 lung, 92.6%; in the assay on NCI-H322M lung it was 102%; in the assay with HOP-62 NSCLC it was 95.7%; with NCI-H460 lung, 102%; in the assay on HOP-92 NSCLC it was 108%. For the same compound, the growth is 102% in the assay on A549/ATCC NSCLC; 97.2% in the assay with 786-0 renal; 126% in the assay with COLO 205 colon; 118% in the assay on DU-145 prostate; 104% in the assay on K-562 leukemia; 108% in the assay on MALME-3M melanoma. In addition, the growth is 104% in the assay on MDA-MB-231 breast; 111% in the assay on SF-268 CNS; 114% in the assay with SF-295 CNS; 103% with SF-539 CNS; 143% in the assay on UACC-257 melanoma; 102% with M14 melanoma.

On to `O=C(O)c1ccc(S(=O)(=O)O)cc1`, for which the growth in the assay with NCI-H23 lung is 101%; with NCI-H226 lung it was 99.6%; with NCI-H322M lung, 98.8%; in the assay on HOP-62 NSCLC, 99.3%; in the assay with NCI-H460 lung, 109%; in the assay on HOP-92 NSCLC, 76.3%. Further, the growth in the assay on A549/ATCC NSCLC is 91.5%; in the assay on 786-0 renal, 89.7%; in the assay on COLO 205 colon, 129%; in the assay on DU-145 prostate, 133%; in the assay on K-562 leukemia, 114%; in the assay on MALME-3M melanoma, 97.2%. In addition, the growth with MDA-MB-231 breast was 107%; in the assay on SF-268 CNS, 123%; in the assay with SF-295 CNS, 107%; in the assay on SF-539 CNS it was 97.9%; with M14 melanoma, 117%.

On to `Cc1cc(C(C)(C)C)cc(C)c1Br`, for which the growth is 104% with NCI-H23 lung; 111% in the assay on NCI-H226 lung; 121% with NCI-H322M lung; 99.8% with HOP-62 NSCLC; 103% in the assay with NCI-H460 lung; 75.5% in the assay on HOP-92 NSCLC. Further, the growth in the assay on A549/ATCC NSCLC is 109%; in the assay on COLO 205 colon, 112%; in the assay on DU-145 prostate it was 121%; with K-562 leukemia it was 111%; in the assay on MALME-3M melanoma, 135%; with MDA-MB-231 breast, 108%. For the same compound, the growth in the assay on RXF 393 renal is 113%; with SF-268 CNS, 102%; in the assay on SF-295 CNS, 103%; in the assay with SF-539 CNS, 94.9%; in the assay with UACC-257 melanoma, 105%; in the assay on M14 melanoma, 98.5%.

For the compound `C[C@]12CC[C@@H]3c4ccc(OCC(=O)O)cc4CC[C@H]3[C@@H]1CCC2=O`, the growth was 94.2% in the assay with NCI-H23 lung; 95.7% in the assay on NCI-H226 lung; 98% with NCI-H322M lung; 75% with HOP-62 NSCLC; 101% with NCI-H460 lung; 92.1% in the assay with HOP-92 NSCLC. In addition, the growth in the assay on A549/ATCC NSCLC was 93.3%; in the assay on 786-0 renal it was 102%; in the assay with COLO 205 colon, 105%; in the assay with DU-145 prostate, 109%; in the assay on K-562 leukemia, 78.7%; with MDA-MB-231 breast it was 101%. For the same compound, the growth in the assay on RXF 393 renal was 115%; with SF-268 CNS, 91%; with SF-295 CNS, 111%; in the assay on SF-539 CNS, 97.5%; in the assay with UACC-257 melanoma, 93.4%; in the assay with M14 melanoma, 97.2%.

Turning to `CC(=O)C1CCCCC1`, the growth was 103% in the assay on NCI-H23 lung; 89.9% in the assay on NCI-H226 lung; 105% in the assay on NCI-H322M lung; 96% in the assay with HOP-62 NSCLC; 102% in the assay on NCI-H460 lung; 77.5% in the assay on HOP-92 NSCLC. Moreover, the growth was 97.2% in the assay with A549/ATCC NSCLC; 98.8% in the assay on 786-0 renal; 101% with COLO 205 colon; 111% in the assay with DU-145 prostate; 107% in the assay with MALME-3M melanoma; 102% in the assay with MDA-MB-231 breast. The growth was 99.1% with RXF 393 renal; 107% with SF-268 CNS; 92.4% in the assay with SF-295 CNS; 111% in the assay with SF-539 CNS; 106% in the assay with M14 melanoma.

Take `C/C(=N\NC(=O)c1ccccc1N)c1ccccc1O`: the growth with NCI-H23 lung is 38.7%; in the assay with NCI-H226 lung it was 52.8%; in the assay with NCI-H322M lung, 26.4%; in the assay with HOP-62 NSCLC it was 43.3%; in the assay with NCI-H460 lung, 23.5%; with HOP-92 NSCLC it was 18.2%. For the same compound, the growth in the assay with A549/ATCC NSCLC was 28.2%; in the assay with 786-0 renal, 60.6%; in the assay with DU-145 prostate, 45.6%; with K-562 leukemia it was 34%; in the assay with MALME-3M melanoma it was 50%; in the assay on MDA-MB-231 breast, 44.7%. Moreover, the growth was 74.9% in the assay on RXF 393 renal; 39.3% with SF-268 CNS; 12.8% in the assay on SF-295 CNS; 32.5% in the assay on SF-539 CNS; 38.9% in the assay on M14 melanoma.
